# Measurements reported in PubChem BioAssay (NCI).
# Compounds without any hit were thinned out: in the full panel of roughly 79,000, 15% have a hit. Values without a mark were called inactive. Calls of active or inactive are those of the source. No stated cut-off is given here; in the data, active means growth inhibition above about 70%; inactive means the rest.
# Experiments:
# [1] = NCI Yeast Anticancer Drug Screen. Data for the rad50 strain (AID 155);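 further: 0% = growth of vehicle-only cultures of the same strain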; conditions: S. cerevisiae rad50 strain growth inhibition; at 50.0 µM; stronger effect = higher value
# In short: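 Compounds were tested on a yeast strain with an engineered DNA damage repair alteration; the reported value is growth inhibition normalised to vehicle treatment.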
# [2] = NCI Yeast Anticancer Drug Screen. Data for the mec2-1 strain (AID 157); conditions: S. cerevisiae mec2-1 strain, at 50.0 µM, stronger effect = higher value
# In short: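 Test agents were screened against the mec2-1 yeast strain, with defined DNA repair or cell cycle alteration. Growth was scored as inhibition against vehicle-only controls.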
# [3] = NCI Yeast Anticancer Drug Screen. Data for the sgs1 mgt1 strain (AID 161);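 further: 0% = growth of cultures given vehicle only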; conditions: S. cerevisiae sgs1 mgt1 strain, at 50.0 µM, stronger effect = higher value
# In short: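 Read-out: growth inhibition vs vehicle controls. Cells: mutant yeast strain deficient in DNA damage repair.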
# [4] = NCI Yeast Anticancer Drug Screen. Data for the cln2 rad14 strain (AID 165);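 further: 0% = growth equal to vehicle treated cultures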; conditions: S. cerevisiae cln2 rad14 strain, at 50.0 µM, stronger effect = higher value
# In short: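 Growth of compound-exposed yeast (cln2 rad14 genotype) measured and expressed as inhibition relative to vehicle.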
# [5] = NCI Yeast Anticancer Drug Screen. Data for the bub3 strain (AID 167); conditions: S. cerevisiae bub3 mutant strain, at 50.0 µM, stronger effect = higher value
# In short: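 Growth of a checkpoint-deficient yeast mutant is measured after compound exposure. Values represent inhibition relative to vehicle.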
# [6] = NCI Yeast Anticancer Drug Screen. Data for the mlh1 rad18 strain (AID 175); conditions: S. cerevisiae mlh1 rad18 strain growth inhibition; at 50.0 µM; stronger effect = higher value
# In short: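 In this whole-cell yeast screen, a strain with altered DNA damage repair is challenged with compound, and its growth is measured against matched vehicle-treated controls.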
SMILES,growth inhibition [1],growth inhibition [2],growth inhibition [3],growth inhibition [4],growth inhibition [5],growth inhibition [6]
CN(C)c1ccc(SC2OC(CO)C(O)C(O)C2O)cc1 (stereo unspecified),-12.8%,-5.25%,-7.3%,-54.5%,3.7%,-10%
N#CC(/C(=N/NC(=O)C(=O)NN)C(=O)NC12CC3CC(CC(C3)C1)C2)c1ccccc1 (stereo unspecified),16.1%,10.8%,1%,1.4%,30.6%,-2.05%
CC(NC(=O)OCc1ccccc1)C(=O)Nc1ccc(C(=O)O)c(O)c1 (stereo unspecified),5.55%,-5.1%,11.9%,-9%,45.1%,-10.8%
CSC1=C(C#N)C(=O)N(c2ccc(C)cc2)C(=O)C1C#N (stereo unspecified),26.1%,12.2%,31.1%,24.4%,5.5%,20.3%
CC(Cc1ccco1)C(=O)O (stereo unspecified),9.2%,15.4%,-0.3%,-14%,1.9%,-11.2%
Cc1csc(=NCc2cccnc2)n1C,14.7%,-9.75%,23.6%,23.4%,19.8%,15.8%
Cc1ccc(C)c(CNC(=O)C2CCCCC2C(=O)O)c1 (stereo unspecified),9.3%,33.6%,37.2%,-0.6%,34.6%,-3.2%
NC(=O)CC(N)C(=O)NC(Cc1ccccc1)C(=O)NC(Cc1ccccc1)NC(=O)C(Cc1c[nH]c2ccccc12)C(=O)O (stereo unspecified),-18.6%,8.05%,-11.1%,-13.2%,1.85%,1.95%
CCc1ccccc1NC(=O)/C(CC(=O)c1c(C)n([O-])c2ccccc2[n+]1=O)=N\NS(=O)(=O)c1ccc(C)cc1,-18.8%,-8.25%,-12.3%,12.7%,7.25%,2.5%
Cc1ccc(F)c(N)c1,26.8%,-17.2%,24.1%,5.8%,5.75%,27.9%
C=CCC(OC(=O)C=C(C)C)c1ccc2c(c1)OCO2 (stereo unspecified),-23.6%,-31.9%,-6.65%,-5.5%,38.8%,6.3%
COC(=O)N/N=C/c1cccc(C)n1,-5.55%,2.05%,-4.55%,0.7%,-5.25%,-11.6%
COc1c(C)cc2c(C(C)C)c(O)c(O)c(C=O)c2c1O,86.1% (active),88.2% (active),80.5% (active),79% (active),80.8% (active),76.3% (active)
COc1nc(NC2OCC(OC(C)=O)C(OC(C)=O)C2OC(C)=O)c(-c2csc(N)n2)c(=O)n1C (stereo unspecified),-1.9%,-21.9%,-14.6%,13.6%,-2.3%,6.85%
C/C(CCl)=N/NC(N)=S,-13.2%,-2.5%,-18.4%,7%,-11.9%,-12.5%
NC(=O)C(=CNC(=S)Nc1ccc(S(N)(=O)=O)cc1)C(N)=O,-10.1%,-31.1%,-16.4%,2.9%,-10.4%,0.5%
CC1(C)OC2COC3(COC(C)(C)O3)C(O)C2O1 (stereo unspecified),-9.05%,0.2%,4.15%,-3.7%,-6.2%,-24.8%
c1ccc(C(c2cccc3c2ccc2ccccc23)C(c2ccccc2)c2cccc3c2ccc2ccccc23)cc1 (stereo unspecified),4.75%,-9.6%,-33.3%,-19.6%,-22.4%,-12.7%
CCCC(C)(CCC)OC(=O)Nc1cccc2ccccc12,-3%,-4.2%,-4.4%,-10.7%,6.95%,15.2%
O=C(Cc1ccccc1)NN1C(=O)/C(=C\c2ccccc2)SC1=Nc1ccccc1,12%,-1.35%,19.3%,35.5%,9.15%,10.8%
CCCC(F)C(=O)OCC (stereo unspecified),11.5%,-6.35%,5.4%,-9.35%,10%,0.3%

SMILES,growth inhibition [1],growth inhibition [2],growth inhibition [3],growth inhibition [4],growth inhibition [5],growth inhibition [6]
CC(=O)[C@H]1CC[C@H]2[C@@H]3CC=C4C=CCC[C@]4(C)[C@H]3CC[C@]12C,-6.3%,1%,-3.55%,-58.5%,8.4%,6.7%
CN(C)CCN=C1Nc2ccccc2C(=S)N2CSCC12 (stereo unspecified),-0.75%,17.1%,-10.4%,-2.05%,5.85%,11.9%
C[C@@H](C1CCC2C3C(=CC(=O)[C@@]21C)[C@H](C)[C@]1(CCC(=O)O1)C1OC31)[C@H]1C[C@]2(C)O[C@@](C)(O1)OC2(C)C (stereo partly specified),-11.2%,-0.9%,-25.9%,-4.85%,-14.2%,9.15%
CO/[N+]([O-])=C\C(=O)N/C=C/C(=O)O,19.1%,5.85%,7.3%,18.7%,23.6%,15.2%
CCn1nc(C)c2c1C(=O)NCC(=O)N2,-34.1%,-44.6%,-26.9%,-10.4%,-17.6%,-2.3%
c1ccc(C[n+]2cccc3ccccc32)cc1,1.75%,-29.6%,-7.1%,6.25%,-1.95%,-12.2%
CC(=O)c1cccc(N2COC(C)(C)c3nc4ccccc4n3C2)c1,5.9%,-9.85%,-20.1%,12.8%,-19.9%,-0.05%
Cc1ccc(-c2oc(-c3ccc(C)cc3)c3cc(C)c(C)cc23)cc1,4.8%,13.5%,-6.7%,8.5%,-8.6%,-4.6%
CC(C)c1nc2c([nH]1)c(=O)n(C)c(=O)n2C,30.2%,6.85%,26.4%,18%,2.8%,17.9%
Nc1ccc(C(=O)NO)c(O)c1,6.2%,18.9%,-7.55%,-41.8%,18.7%,-6%
c1ccc(Cc2nnc3n2CCC(c2ccccc2)S3)cc1 (stereo unspecified),-9.8%,1.3%,-10.9%,2.4%,5.05%,-0.25%
OC/C(I)=C(I)\C(I)=C(\I)CO,99.2% (active),99.3% (active),99.5% (active),99.4% (active),98.7% (active),99.4% (active)
O=[N+]([O-])c1ccc(/C([O-])=C(\C(=S)Nc2ccccc2Cl)[n+]2ccccc2)cc1,-7.5%,0.1%,-6.95%,-14.4%,2.35%,11.2%
CC1ON2CCCC2[C@H]1C(=O)N1C2CC3CCC2(CS1(=O)=O)C3(C)C (stereo partly specified),-4.35%,2.9%,-28.6%,-0.35%,19.4%,-36.7%
C=CCSc1nc2ccc(NCn3c(=S)sc4cc([N+](=O)[O-])ccc43)cc2s1,12.6%,14.4%,30.9%,14%,3.4%,31.9%
Cc1cc(N(CCC#N)CCC#N)ccc1/C=C(\NC(=O)/C=C/c1ccccc1)NC(=O)Nc1ccc(Cl)cc1,13.5%,2.75%,-17.9%,10.8%,12.5%,29.2%
COC1/C=C\OC2(C)Oc3c(C)c(O)c4c(O)c(c5sc(N)nc5c4c3C2=O)NC(=O)/C(C)=C\C=C\C(C)C(O)C(C)C(O)C(C)C(OC(C)=O)C1C (stereo unspecified),-2.25%,16.6%,4.75%,14.8%,22.1%,10.8%
Cc1csc2nc(-c3ccncc3)cn12,10.7%,10.1%,-14%,1.4%,37.1%,23.1%
CCOC(=O)CCCCCOC1CCCCO1 (stereo unspecified),7.4%,18.2%,11.2%,-0.1%,-7.35%,-10.5%
NC(=O)Nc1ccc(S(=O)(=O)c2ccc(N)cc2)cc1,0.5%,-5.2%,12.5%,-5.35%,4%,-15.7%
